An excerpt weighted towards active compounds, which were near 0.9% of everything screened.
SRC1 TRFRET art: TR-FRET detection interference compounds, primary screen, artefact control for PPARgamma SRC-1 recruitment agonists, biochemical, TR-FRET emission ratio; TR-FRET detection artefact counter-screen; active compounds read high; TR-FRET ratio at 8 µM; 99,000 tested, 0.34% active; in the data active = TR-FRET ratio above about 2300
TR-FRET SRC-2 ct: TR-FRET signal artefacts, primary screen, artefact control for PPARgamma SRC-2 agonist project, biochemical | TR-FRET artefact counter-screen; active compounds read high | TR-FRET ratio at 8 µM | 200,000 tested, 0.4% active | AID 1049, 2008
PPARg SRC-2 ag: agonists of PPARg-SRC-2 recruitment, primary screen, biochemical, HTS; Peroxisome proliferator-activated receptor gamma (Homo sapiens), P37231; PPARgamma LBD-SRC-2 recruitment; activation, % at 8 µM; 200,000 tested, 0.34% active; AID 1032, 2008; in the data active = activation above about 22%
Target sequence (P37231 whole entry, looked up, the tested form may be a part): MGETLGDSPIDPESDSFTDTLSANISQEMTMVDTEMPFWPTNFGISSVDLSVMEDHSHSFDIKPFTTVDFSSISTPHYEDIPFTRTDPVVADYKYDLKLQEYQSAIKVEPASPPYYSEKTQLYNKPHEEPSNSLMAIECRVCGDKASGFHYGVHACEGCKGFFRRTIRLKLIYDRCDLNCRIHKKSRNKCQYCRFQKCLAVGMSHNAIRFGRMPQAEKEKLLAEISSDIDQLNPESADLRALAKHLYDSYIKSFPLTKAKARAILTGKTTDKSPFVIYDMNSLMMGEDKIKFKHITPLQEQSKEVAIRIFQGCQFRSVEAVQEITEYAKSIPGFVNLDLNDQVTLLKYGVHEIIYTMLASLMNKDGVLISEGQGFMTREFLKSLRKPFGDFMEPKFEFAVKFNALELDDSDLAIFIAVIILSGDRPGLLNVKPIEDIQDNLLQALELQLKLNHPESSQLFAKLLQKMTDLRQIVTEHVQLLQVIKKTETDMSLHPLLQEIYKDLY
PPARg SRC3 recr: PPARgamma agonists recruiting SRC-3 coactivator, primary screen, biochemical; Peroxisome proliferator-activated receptor gamma (Homo sapiens), P37231; biochemical PPARgamma/SRC-3 coactivator recruitment assay; activation, % at 8 µM; 200,000 tested, 0.26% active; in the data active = activation above about 23%
SRC3 TRFRET art: TR-FRET detection interference compounds, artefact control for PPARgamma SRC-3 recruitment agonists, biochemical, TR-FRET ratio | TR-FRET artefact counter-screen, PPARgamma/SRC-3 format; active compounds read high | TR-FRET ratio at 8 µM | 99,000 tested, 0.39% active | AID 1048, 2008
PPARg SRC1 recr: PPARgamma agonists recruiting SRC-1 coactivator, primary screen, biochemical; 200,000 tested, 0.41% active; activation, % at 8 µM; PPARgamma-SRC-1 coactivator recruitment biochemical assay; in the data active = activation above about 19%
Each line names hits and unclear results; the compound was inactive in the other large screens. Rule as the data show it, unless noted: active = TR-FRET ratio above about 2000; inactive = the rest.

COc1ccccc1C(=O)Nc1ccccn1	PPARg SRC-2 ag 24 (no result: SRC1 TRFRET art, SRC3 TRFRET art)
COc1ccc(-c2c3c([nH]c(=S)c2C#N)CCC3)cc1	TR-FRET SRC-2 ct 4167, PPARg SRC-2 ag 86, PPARg SRC3 recr 108, PPARg SRC1 recr 64 (no result: SRC1 TRFRET art, SRC3 TRFRET art)
COc1ccc2nc(SCC(=O)N3CCN(c4ccc(F)cc4)CC3)c(C#N)cc2c1	TR-FRET SRC-2 ct 2728 (no result: SRC1 TRFRET art, SRC3 TRFRET art)
O=C(CSc1ncnc2ccccc12)Nc1cc(S(=O)(=O)N2CCCCC2)ccc1Cl	TR-FRET SRC-2 ct 2930, SRC3 TRFRET art 2968
CCOC(=O)c1c(C)[nH]c(C)c1C(=O)CSc1nc2ccccc2c(=O)n1-c1ccc(CC)cc1	none
COc1ccc2nc(SCC(=O)N3CCCCC3)c(C#N)cc2c1	none
COc1cccc(-c2csc(N3CCN(C(=S)Nc4ccccc4Cl)CC3)n2)c1	none (no result: SRC1 TRFRET art, SRC3 TRFRET art)
Clc1ccc(-c2ccc(C=Nc3ccc(N4CCOCC4)cc3)o2)c(Cl)c1	TR-FRET SRC-2 ct 2149
CC(=O)N1CCOCCOCCN(C(C)=O)CCOCC1	none
COc1cccc(-c2csc(N3CCN(C(=S)Nc4cccc(Cl)c4)CC3)n2)c1	TR-FRET SRC-2 ct 2562 (no result: SRC1 TRFRET art, SRC3 TRFRET art)
CCn1c(-c2csc3c2CCC(C)C3)n[nH]c1=S (stereo not drawn)	none
CC(C)(C)C1CCc2c(sc(NC(=O)c3cccs3)c2C(N)=O)C1 (stereo not drawn)	PPARg SRC-2 ag 24 (no result: SRC1 TRFRET art, SRC3 TRFRET art)
OC(CSc1c(Cl)cccc1Cl)CN1CCN(c2ccc(F)cc2)CC1 (stereo not drawn)	none (no result: SRC1 TRFRET art, SRC3 TRFRET art)
CCOC(=O)CS(=O)(=O)c1ccc(O)cc1	PPARg SRC1 recr 21
CCn1c(SCC(=O)NC2CCCCC2)nnc1-c1cccs1	none (no result: SRC1 TRFRET art, SRC3 TRFRET art)
CC1CCCCC1NC(=O)c1ccc(S(=O)(=O)NCC2CCCO2)cc1 (stereo not drawn)	none
CCCc1c(C)nn(-c2ncccc2[N+](=O)[O-])c1C	none
Cc1ccc(-c2csc3ncnc(SCC(=O)NCc4ccc5c(c4)OCO5)c23)cc1	TR-FRET SRC-2 ct 2614 (no result: SRC1 TRFRET art, SRC3 TRFRET art)
CCc1nc(SCC(=O)Nc2ccc3c(c2)OCCO3)c2oc3ccccc3c2n1	PPARg SRC1 recr 66.7 (no result: SRC1 TRFRET art, SRC3 TRFRET art)
CCCN1CCC(=NNc2ccc(C(=O)O)cc2)CC1	none
O=C(Cn1c(=S)[nH]c2ncccc2c1=O)NCCc1ccccc1	SRC1 TRFRET art 2328
O=c1c2ccccc2cnn1Cc1n[nH]c(=S)n1-c1ccccc1Cl	none
O=C(CSc1nnnn1Cc1ccccc1)NCC(=O)c1ccccc1	PPARg SRC-2 ag 23 (no result: SRC1 TRFRET art, SRC3 TRFRET art)
Cc1cc(NC(=O)CN2C(=O)NC3(CCC(C)CC3)C2=O)no1 (stereo not drawn)	PPARg SRC-2 ag 22
CC(=O)Nc1c(N)c2ccccc2oc1=O	none
CCC(CC)NC(=O)CCCSc1nc2ccccc2[nH]1	none
CCN(CC)S(=O)(=O)c1cc(NC(=O)CCCOc2ccc(C(C)=O)cc2)ccc1C	none
CCOC(=O)c1c(C)[nH]c(C(=O)COC(=O)CNC(=O)C2CCCCC2)c1C	PPARg SRC3 recr 28.8 (no result: SRC1 TRFRET art, SRC3 TRFRET art)
Cc1ccc(C)c(NC(=O)CS(=O)(=O)c2cccc3nsnc23)c1	none
CN1CCS/C1=C\C=C1/SC(=S)N(CC(=O)O)C1=O	PPARg SRC1 recr 24.4
N/C(=N\OC(=O)COc1ccc(Br)cc1)c1cccnc1	none
CC(=O)c1ccc(-n2c(SCC(=O)c3c[nH]c4ccccc34)nc3ccccc3c2=O)cc1	SRC3 TRFRET art 2096
CCCCC#Cc1ccccc1CC(=O)Nc1ccccc1	none
CCOC(=O)c1c(NC(=S)Nc2ccc(OC)cc2)sc2c1CCC2	none
O=C(NCCCCCCNC(=O)c1ccc(Br)s1)c1ccc(Br)s1	TR-FRET SRC-2 ct 2455 (no result: SRC1 TRFRET art, SRC3 TRFRET art)
O=C/C(=C\Nc1ccc(C(=O)N2CCOCC2)cc1)c1nc2ccccc2o1	none
O=C(NCC1CCCO1)c1ccc(NS(=O)(=O)c2ccccc2)cc1 (stereo not drawn)	none
CCO[C@@H]1OC(C(=O)N2CCN(Cc3ccc4c(c3)OCO4)CC2)=C[C@H](c2csc3ccccc23)[C@H]1CCCO	PPARg SRC-2 ag 23
O=C(c1cc(-c2cccs2)nc2ccccc12)N1CCN(S(=O)(=O)c2ccccc2)CC1	TR-FRET SRC-2 ct 2313 (no result: SRC1 TRFRET art, SRC3 TRFRET art)
CCOC(=O)C1=C(O)/C(=C/c2cccc(OC)c2O)N=C1C	SRC3 TRFRET art 2061
O=C(Nc1cnccn1)c1cccc(C(F)(F)F)c1	TR-FRET SRC-2 ct 2375, PPARg SRC-2 ag 65 (no result: SRC1 TRFRET art, SRC3 TRFRET art)
O=C(Nc1cccc(NS(=O)(=O)c2ccc(S(=O)(=O)NC3CC3)cc2)c1)c1ccccn1	PPARg SRC1 recr 22.6 (no result: SRC1 TRFRET art, SRC3 TRFRET art)
Cc1cc(=O)[nH]c(SCC(=O)Nc2ccc(S(=O)(=O)N3CCCCC3)cc2)n1	none (no result: SRC1 TRFRET art, SRC3 TRFRET art)
CN(C)c1ncc(C2=C(Cl)C(=O)C(N3CCCC3)=C(Cl)C2=O)s1	PPARg SRC1 recr 26 (no result: SRC1 TRFRET art, SRC3 TRFRET art)
COc1cc2[nH]c(=S)nc(NCCc3ccc(C)cc3)c2cc1OC	SRC1 TRFRET art 2432, PPARg SRC-2 ag 24.5, SRC3 TRFRET art 2231, PPARg SRC1 recr 21.2
COc1cccc(C(=O)Nc2nc(-c3ccc(S(=O)(=O)N4CCOCC4)cc3)cs2)c1	TR-FRET SRC-2 ct 2385 (no result: SRC1 TRFRET art, SRC3 TRFRET art)
Cc1ccc(-n2nnnc2SCC(=O)N2CC(=O)Nc3ccccc32)cc1	none (no result: SRC1 TRFRET art, SRC3 TRFRET art)
Cc1c(C(=O)OCC(=O)c2ccc3c(c2)OCCO3)oc2ccccc12	TR-FRET SRC-2 ct 2066 (no result: SRC1 TRFRET art, SRC3 TRFRET art)
C=CCOc1ccc(Br)cc1CNC(C)(C)C	none
CC(C)(C)c1cc[n+](/C(C(=S)Nc2ccccc2F)=C(/[O-])c2ccc3c(c2)OCCO3)cc1	none
COc1ccc(N2C(=O)c3ccccc3NC2c2ccc(OC)c(CSc3ccccn3)c2)cc1 (stereo not drawn)	TR-FRET SRC-2 ct 2247 (no result: SRC1 TRFRET art, SRC3 TRFRET art)
O=C(CSc1c2c(nc3ccccc13)CCC2)N1CCCC1	none
COC(=O)CSc1nc2cc3c(cc2cc1C#N)OCO3	PPARg SRC1 recr 80.6 (no result: SRC1 TRFRET art, SRC3 TRFRET art)
N#C/C(=C\c1cccc2ccccc12)c1nn(-c2ccccc2)c(N)c1C#N	PPARg SRC1 recr 19 (no result: SRC1 TRFRET art, SRC3 TRFRET art)
CC(=O)C1=C(O)C(=O)N(CCc2c[nH]c3ccccc23)C1c1cccc(O)c1 (stereo not drawn)	none (no result: SRC1 TRFRET art, SRC3 TRFRET art)
O=C(NNC1CC(=O)N(c2ccc(Br)cc2)C1=O)c1ccccn1 (stereo not drawn)	none
Cc1ccc(OCC(=O)NNC(=O)C(=O)N2CCCC2)c(C)c1	none
CC(=O)Nc1ccc(C(=O)Nc2nc(-c3ccccn3)cs2)cc1	TR-FRET SRC-2 ct 1977
N/C(=N\OC(=O)COc1ccc2ccccc2c1Br)c1cccnc1	SRC1 TRFRET art 2331
O=C(CSc1nc2nc3c(cc2c(=O)n1-c1ccccc1)CCCC3)Nc1cccc2ccccc12	SRC1 TRFRET art 2437, TR-FRET SRC-2 ct 2372, SRC3 TRFRET art 2727
Clc1cccc(CN2CCN(Cc3nc(CCc4ccccc4)no3)CC2)c1	none
COc1ccc(CCNC(N)=S)cc1OC	none
Cc1nn(-c2ccccn2)c2c1-c1nc(N3CCOCC3)ncc1CC2	PPARg SRC1 recr 22 (no result: SRC1 TRFRET art, SRC3 TRFRET art)
Clc1ccccc1-c1nnc2sc(-c3ccc(Br)o3)nn12	none (no result: SRC1 TRFRET art, SRC3 TRFRET art)
CC1CN(CC(=O)Nc2cc(S(=O)(=O)N3CCCC3)ccc2Cl)CC(C)O1 (stereo not drawn)	TR-FRET SRC-2 ct 2051
CN(C)C=Nc1c(C(=O)c2ccccc2)sc2nccc(N(C)C)c12	none
CN(C)S(=O)(=O)c1ccc(NC(=O)c2cc(-c3cccs3)nc3ccccc23)cc1	SRC1 TRFRET art 3250, TR-FRET SRC-2 ct 2669, SRC3 TRFRET art 3343
CC(=O)N1N=C(c2cccs2)CC1c1ccc(C)o1 (stereo not drawn)	SRC1 TRFRET art 2339
CCC1(C)COC(C)(CC(=O)NNC(=O)Nc2ccccc2)OC1 (stereo not drawn)	none

Bioassay records as filed in PubChem.
